# Screening data: PubChem, several laboratories
# PLK1 inh: human PLK1 kinase inhibitors, primary screen, biochemical, TR-FRET; Serine/threonine-protein kinase PLK1 (Homo sapiens), P53350; recombinant PLK1 kinase, TR-FRET peptide phosphorylation; inhibition, % at 10 µM; hit rate 0.53% among 97,000;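 active = inhibition of 50% or more in the single-concentration screen; inactive = inhibition below 50%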;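 also: 0% = DMSO max control and 100% = H-89 dihydrochloride min control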
# CYP2C19 inhib: blockers of cytochrome P450 2C19 activity – biochemical, luminescence, ADME assay, primary screen | CYP2C19 Supersomes, luciferin-H EGE luminescence, 30 min | hit rate 21% among 96,000 | AID 778, 2007 | inhibition, % at 5 µM;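 active = CYP2C19 inhibition above a set limit at 5 µM in the primary screen, cut at about 50% in these data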;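 also: plate controls were negative control wells for no effect and 2.5 mM tranylcypromine positive control for full effect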
# CYP2C19 activ: human CYP2C19 activators, primary screen, biochemical, luminescence; Cytochrome P450 2C19 (Homo sapiens), P33261; recombinant CYP2C19, luciferin-H EGE luminescence; stronger effect = higher value; 0 = fully inhibited enzyme, 1 = untreated enzyme; activation factor at 5 µM; 96,000 tested, under 10 active;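 active = activation factor of at least 2 at 5 µM in the primary screen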;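 also: 0 = wells with 2.5 mM tranylcypromine and 1 = vehicle-only wells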
# PLK1 PBD inh: Plk1 polo box domain binding inhibitors, primary screen, biochemical, fluorescence polarization; Serine/threonine-protein kinase PLK1 (Homo sapiens), P53350; Plk1 PBD phosphopeptide binding; inhibition, %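 (tested at about 20 µM)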; hit rate 0.13% among 97,000; in the data active = inhibition above about 34%, passing the limit was not always enough
# CYP2C9 inhib: blockers of cytochrome P450 2C9 activity – biochemical, luminescence, ADME assay, primary screen | P11712 | CYP2C9 Supersomes, luciferin-H conversion | inhibition, % at 5 µM | hit rate 20% among 96,000;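 active = blocking of liver enzyme CYP2C9 beyond about 50% at 5 µM, limit read from the data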
# Target sequence (P11712 whole entry, looked up): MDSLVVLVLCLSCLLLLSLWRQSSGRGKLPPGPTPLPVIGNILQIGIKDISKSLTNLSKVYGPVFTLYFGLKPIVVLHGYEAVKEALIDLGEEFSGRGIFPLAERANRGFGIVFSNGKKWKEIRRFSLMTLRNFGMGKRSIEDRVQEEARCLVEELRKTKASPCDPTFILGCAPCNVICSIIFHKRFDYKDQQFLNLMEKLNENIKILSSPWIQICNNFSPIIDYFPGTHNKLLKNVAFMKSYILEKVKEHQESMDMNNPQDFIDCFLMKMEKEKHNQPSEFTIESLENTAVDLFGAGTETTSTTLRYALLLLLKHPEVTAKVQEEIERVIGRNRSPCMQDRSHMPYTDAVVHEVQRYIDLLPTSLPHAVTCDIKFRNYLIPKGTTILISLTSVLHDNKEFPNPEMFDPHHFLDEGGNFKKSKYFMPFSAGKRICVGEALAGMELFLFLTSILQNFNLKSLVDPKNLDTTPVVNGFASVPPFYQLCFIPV
# CYP2C9 act: human CYP2C9 activators, primary screen, biochemical, luminescence. recombinant CYP2C9, luciferin-H conversion; stronger effect = higher value; factor 1 = untreated enzyme, 0 = blocked. AID 1024, 2008. hit rate 1.4% among 96,000. activation factor at 5 µM. Cytochrome P450 2C9 (Homo sapiens), P11712;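 active = activation factor of 2 or more for CYP2C9 at a 5 µM dose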;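 also: 0 = sulfaphenazole-blocked wells and 1 = vehicle-only wells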
# * hit, by the source's call; . = no result given. Compounds with a hit are over-represented: about 28% of the library has one in this group of screens.
SMILES,PLK1 inh,CYP2C19 inhib,CYP2C19 activ,PLK1 PBD inh,CYP2C9 inhib,CYP2C9 act
O=C1C2CC=CCC2C(=O)N1c1n[nH]c(CCc2ccccc2)n1 (stereo not given),-6,10,0.9,-14,-14,1.1
COc1ccc(NC(=O)c2oc3ccccc3c2NC(=O)c2ccco2)cc1,-6,60*,0.4,-18,19,0.8
CCNC(=O)N1c2ccc(OCC)cc2C(C)=CC1(C)C,-13,67*,0.3,-8,50*,0.5
COc1ccc(/C=N/NS(=O)(=O)c2ccccc2)cc1OS(=O)(=O)c1ccc(C)cc1,-16,52*,0.5,3,93*,0.1
FC(F)(F)c1cccc(OCCOCCn2cncn2)c1,-10,86*,0.1,-16,33,0.7
c1csc(-c2nnsc2-c2nc3ccccc3[nH]2)c1,.,73*,0.3,.,27,0.7
C=CCOC(=O)C(C#N)c1nc2ccccc2nc1N1CCC(C(=O)OCC)CC1 (stereo not given),.,26,0.7,.,56*,0.4
O=C(NCCCN1CCCC1=O)c1ccccc1NS(=O)(=O)c1ccc(Br)cc1,-9,35,0.7,-1,80*,0.2
CC(C)(C)NC(=O)CSc1nc2ccc(NC(=O)CSc3nnnn3Cc3ccccc3)cc2s1,-12,52*,0.5,-14,49,0.5
Cc1cc([N+](=O)[O-])ccc1NCc1cccc2ccccc12,-7,.,.,-12,.,.
CCc1nc2ccc(C(=O)NCc3ccco3)cc2nc1CC,-6,7,0.9,-15,-14,1.1
CCC1CCCCN1C(=O)CSc1nnc(-c2c[nH]c3ccccc23)o1 (stereo not given),-11,91*,0.1,-34,-62,1.6
CCc1cc[n+](-c2nc3ccccc3nc2C(=C=[N-])C#N)cc1,-9,-5,1.1,-23,1,1
COc1ccc(-c2csc(N3CCC(C(N)=O)(N4CCCCC4)CC3)n2)cc1,-10,-16,1.2,-10,15,0.8
O=C(Nc1ccc(S(=O)(=O)NCc2ccco2)cc1)c1ccncc1,-9,94*,0.1,5,98*,0
O=C1CCN(Cc2nnnn2CC2CCCO2)c2ccccc2N1 (stereo not given),-2,-10,1.1,17,-9,1.1
CCc1ccccc1NC(=O)C(Cc1cccc(OC)c1OC)c1nn[nH]n1 (stereo not given),-7,0,1,6,50*,0.5
CCCc1nn2c(=O)c(C(c3cccc(Cl)c3)c3c(O)nc4sc(CCC)nn4c3=O)c(O)nc2s1,-12,4,1,-32,12,0.9
CC(C(=O)O)n1c(C(F)(F)F)nc2ccccc21 (stereo not given),-3,-12,1.1,-16,-15,1.1
COc1cc(OC)c(-c2nn3c(-c4ccco4)nnc3s2)cc1OC,17,44,0.6,-10,73*,0.3
COCCn1c(SCC(=O)Nc2cc(C)cc(C)c2)nnc1C(C)C,-14,61*,0.4,5,21,0.8
O=C1N2CCSC2=NC1(NS(=O)(=O)c1ccccc1)C(F)(F)F (stereo not given),-6,0,1,6,10,0.9
CSC(=NCc1cccnc1)NS(=O)(=O)c1cccs1,5,65*,0.3,-7,13,0.9
CC(=O)Oc1c(S(=O)(=O)c2ccc(C)cc2)c(C)nn1-c1ccccc1,-3,8,0.9,-20,78*,0.2
COc1ccccc1OCCCn1cc(C#N)c2ccccc21,-10,100*,0,-2,95*,0
SMILES,PLK1 inh,CYP2C19 inhib,CYP2C19 activ,PLK1 PBD inh,CYP2C9 inhib,CYP2C9 act
C(=N\n1cnnc1)/c1ccc2c(c1)OCCO2,.,48,0.5,.,-12,1.1
CCCOc1ccc(C(=O)CCNc2ccc(C)c(Cl)c2)cc1,-1,60*,0.4,-30,20,0.8
CCC(Sc1ccccn1)C(=O)Nc1nnc(C)s1 (stereo not given),-18,56*,0.4,3,63*,0.4
Cc1cc2n(n1)C(c1sccc1C)Nc1ccccc1-2 (stereo not given),-7,66*,0.3,-25,56*,0.4
O=C(NCN1CCc2ccccc2C1)c1ccccc1,-1,81*,0.2,-28,20,0.8
CCOC(=O)n1c(=O)oc2cc(S(=O)(=O)N3CCOCC3)ccc21,-15,7,0.9,-9,-1,1
c1ccc(N2CCN(c3ncccn3)CC2)cc1,-17,29,0.7,-21,26,0.7
COc1ccc(Nc2nc(CC(C)=O)ns2)cc1,-12,.,.,-21,.,.
CCN(CCNC(=O)C1CCCN(S(=O)(=O)c2cnc[nH]2)C1)c1ccccc1 (stereo not given),-2,90*,0.1,-4,95*,0.1
Cc1ccc(C(=O)NCCSc2ccc(Cl)cc2)cc1[N+](=O)[O-],-4,.,.,-29,.,.
Cc1ccnc(NC(=O)C2CCC(CNc3c(N4CCCC4)c(=O)c3=O)CC2)c1 (stereo not given),-2,20,0.8,-4,17,0.8
CCOC(=O)c1c(NC(=O)c2ccco2)sc(C(=O)N2CCCC2)c1C,-4,44,0.6,-16,56*,0.4
Cc1cc(NC(=O)c2cc(-c3ccccc3)on2)n(-c2ccccc2)n1,-9,-22,1.2,12,-12,1.1
CCOC(=O)c1[nH]c2ccc(F)cc2c1NC(=O)CCN1CCSCC1,-12,15,0.8,-20,23,0.8
Cc1ccc(C2CC(c3cccs3)=NN2C(=O)c2ccc(Br)o2)cc1 (stereo not given),-12,30,0.7,-20,43,0.6
COc1ccc(C(=O)OCC(=O)c2cc(OC)ccc2OC)c(OC)c1,.,86*,0.1,.,-213,3.1*
CCc1cccc(NC(=O)Cc2cn(C)c3ccccc23)c1,3,38,0.6,12,-180,2.8*
Cc1cc2ccccc2n1CCNC(=O)C(C)(C)C,-16,.,.,-11,.,.
O=S(=O)(c1ccccc1Cl)N1CCCC(c2nc(-c3cccnc3)no2)C1 (stereo not given),-1,95*,0.1,14,79*,0.2
CC(C)CC(NC(=O)C1CCC(C)CC1)C(=O)N1CCN(c2ccccn2)CC1 (stereo not given),1,81*,0.2,-15,62*,0.4
COc1cccc(C(=O)NCC(=O)n2nc(C)cc2C)c1,10,-6,1.1,-17,-19,1.2
CCOC(=O)c1nnn(-c2nonc2N)c1CSc1ccccn1,-7,20,0.8,28,56*,0.4
COc1ccc(N(C(=O)Cn2nnc(-c3ccc(Cl)cc3)n2)C(C(=O)NCC2CCCO2)c2ccc(C)cc2)cc1 (stereo not given),-5,-12,1.1,31,7,0.9
O=C(NCCc1ccccc1)c1cnc2ccccn2c1=O,-8,55*,0.5,-17,21,0.8
